The sample as a whole holds a higher share of hits than the screen did.
Sm TGR inh – qHTS Assay for the Inhibitors of Schistosoma Mansoni Peroxiredoxins | Schistosoma mansoni thioredoxin glutathione reductase (TGR), Q962Y6 | purified TGR, DTNB reduction, TNB absorbance 405 nm | Potency, µM (doses to about 114 µM), for the others: at the highest dose activity change, negative = inhibition, usual class: inhibitors | actives 3% (n = 360,000) | AID 485364, 2010; note: potency is the fitted concentration of half-maximal effect; % is set by controls: 0 for no effect and ±100 for the full control effect; nearly all actives have a fitted effect of over 60% in size
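First, TGR (20 nM dispensed) and NADPH were mixed with compound. Second, a 15 min room-temperature incubation followed. Third, further NADPH and then DTNB were added to start the reaction. Finally, TNB absorbance was monitored kinetically.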
CHX counter – Cycloheximide Counterscreen for Small Molecule Inhibitors of Shiga Toxin | cell reporter, cycloheximide protein synthesis inhibition counterscreen | max response, % | actives 12% (n = 300,000); in the data active = max response mostly above about 13%, no sharp cut-off; inactive = mostly below about 14%; note: read at 38.3 µM for the half of the compounds with a filed dose; 0% is about no effect
Shiga toxin inh – A qHTS for Small Molecule Inhibitors of Shiga Toxin; AID 2315, 2010; actives 9.2% (n = 290,000); Vero cells, Shiga toxin protein synthesis inhibition reporter; inhibition, % at 38.7 µM; in the data active = inhibition mostly above about 28%, no sharp cut-off; inactive = mostly below about 43%; note: 0% is about no effect
Giardia FBPA inh – qHTS Assay for Inhibitors of Fructose-1,6-bisphosphate Aldolase from Giardia Lamblia | purified Giardia FBPA | actives 0.71% (n = 290,000) | Potency, µM (highest dose often 59.6 µM), without a hit: at the top dose activity, negative = inhibition, hits mostly inhibitors | A8B2U2; note: potency is the fitted concentration of half-maximal effect; % is set by controls: 0 for no effect and ±100 for the full control effect; nearly all actives have a fitted effect of over 55% in size
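Giardia FBPA (40 nM reagent) was preincubated 10 min at RT with compound (up to 57.5 uM final), then substrate plus GAPDH/TPI/NAD/arsenate coupling system with diaphorase/resazurin was added; resorufin fluorescence (525/598 nm) was read after 20 min.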
LmPK inh – qHTS Assay for Inhibitors of Leishmania Mexicana Pyruvate Kinase (LmPK); purified LmPK, Kinase-Glo ATP luminescence, 1 h; Potency, µM (top dose mostly 57.5 µM), without a hit: at the highest dose activity change, negative = inhibition, usual class: inhibitors; AID 1721, 2009; actives 0.37% (n = 290,000); Q27686; note: potency is the fitted concentration of half-maximal effect; % is set by controls: 0 for no effect and ±100 for the full control effect
Target sequence (Q27686 whole entry, looked up): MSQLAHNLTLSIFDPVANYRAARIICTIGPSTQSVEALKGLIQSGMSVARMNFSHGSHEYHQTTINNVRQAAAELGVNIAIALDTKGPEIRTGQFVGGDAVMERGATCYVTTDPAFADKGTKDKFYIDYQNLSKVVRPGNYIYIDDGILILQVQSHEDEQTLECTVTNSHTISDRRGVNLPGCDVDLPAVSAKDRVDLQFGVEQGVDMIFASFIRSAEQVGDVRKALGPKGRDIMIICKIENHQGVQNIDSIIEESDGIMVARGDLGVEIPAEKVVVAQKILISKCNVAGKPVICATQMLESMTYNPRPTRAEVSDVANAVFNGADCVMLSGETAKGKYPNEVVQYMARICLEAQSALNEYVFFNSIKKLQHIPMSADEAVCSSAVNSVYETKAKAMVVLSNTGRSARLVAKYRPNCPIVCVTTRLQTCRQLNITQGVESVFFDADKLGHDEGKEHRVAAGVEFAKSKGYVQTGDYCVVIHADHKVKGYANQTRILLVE
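Kinase-Glo luminescence read after 1 h RT reaction of 0.1 nM LmPK with 0.5 mM PEP and 0.1 mM ADP. Activity scaled between uninhibited and enzyme-free controls.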
TbPYK inhibitor – qHTS of Trypanosoma Brucei Inhibitors; pyruvate kinase (Trypanosoma brucei), Q57TT1; TbPYK enzyme, Kinase-Glo Plus ATP luminescence, 45 min; Potency, µM (titrated, usually from 76.8 µM), inactives show top-dose activity, negative = inhibition, most hits filed as inhibitors; actives 0.12% (n = 410,000); AID 624173, 2012; note: potency is the fitted concentration of half-maximal effect; % is set by controls: 0 for no effect and ±100 for the full control effect; nearly all actives have a fitted effect of over 50% in size
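In this concentration-response screen, enzyme-free wells defined baseline while DMSO plates tracked drift. Each reaction combined TbPYK, substrate, compound and 130 uM ADP for 45 min at room temperature. Kinase-Glo Plus luminescence gave the signal.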
Numbers without * were called inactive; [ ] = dose if it differs, or a comment. Unless noted, calls come from the whole dose curve; as a rule, active = well fitted curve in the direction sought with a large enough effect; inconclusive = small, poorly fitted or top-dose-only effect, or another doubt; inactive = no such curve, though single readings can be large; an effect the other way counts as inactive or inconclusive.

What do the screens show for `CCCCn1nnc(NC(=S)NC(=O)c2ccc(OCC)c([N+](=O)[O-])c2)n1`?
Sm TGR inh: 39.8µM*; CHX counter: -2.0; Shiga toxin inh: -3.9; LmPK inh: 0.7%; TbPYK inhibitor: 0.0%

Results for O=[N+]([O-])c1ccc(NC(=S)N/C(=N/CS(=O)(=O)c2ccccc2)c2ccccc2)cc1 ?
Sm TGR inh: 20µM*; CHX counter: 27.9*; Shiga toxin inh: 55.8*; Giardia FBPA inh: 1.2%; LmPK inh: 0.3%; TbPYK inhibitor: -4.5%

What do the screens show for `Cc1ccc(C)c(Cn2c3ccccc3c3cnn(CC(=O)NCCC4=CCCCC4)c(=O)c32)c1`?
Sm TGR inh: 6.7%; TbPYK inhibitor: -1.2%

What do the screens show for `Cc1csc(Nc2nc(N)c(C(=O)Nc3ccccc3)o2)n1`?
Sm TGR inh: -9.7%; CHX counter: 39.4*; Shiga toxin inh: 97.9*; Giardia FBPA inh: -1.6%; LmPK inh: 0.7%; TbPYK inhibitor: -8.2%

Results for CCOc1ccccc1/C=N/Nc1cc(C)nc2ccc(C)cc12 ?
Sm TGR inh: -16.5%; CHX counter: 14.4; Giardia FBPA inh: 2.5%; LmPK inh: -0.6%; TbPYK inhibitor: -0.1%

Results for Cc1onc(-c2ccccc2Cl)c1C(N)=O ?
Sm TGR inh: 0.0%; CHX counter: 2.5; Shiga toxin inh: -4.1; Giardia FBPA inh: 6.0%; LmPK inh: 0.0%; TbPYK inhibitor: -7.5%

How did COC(=O)/C(=C/c1c[nH]c2ccccc12)[N+](=O)[O-] do in these assays?
Sm TGR inh: 44.7µM*; CHX counter: 4.4; Shiga toxin inh: -36.1; Giardia FBPA inh: -18.8%; LmPK inh: 3.7%; TbPYK inhibitor: -22.3%

What do the screens show for `CCC(C)(C)n1nnnc1C(c1ccc(O)cc1)N1CCc2ccccc2C1` (stereo not given)?
Sm TGR inh: inconclusive; CHX counter: -3.2; Shiga toxin inh: -1.9; Giardia FBPA inh: -22.5%; LmPK inh: 7.4%; TbPYK inhibitor: 31.0%

Results for O=C1c2cccnc2C(=O)N1Cc1ccc(F)cc1S(=O)(=O)NCc1ccco1 ?
Sm TGR inh: -15.6%; CHX counter: -2.9; Shiga toxin inh: -10.4; Giardia FBPA inh: 6.5%; LmPK inh: 2.2%; TbPYK inhibitor: -0.6%

Results for COc1ccc(-c2ccc(-c3nnc(-c4ccncc4)o3)cc2)cc1 ?
Sm TGR inh: -9.5%[11.4 µM]; CHX counter: -3.2; Shiga toxin inh: -4.7; Giardia FBPA inh: 5.1%; LmPK inh: 0.9%

How did Cc1ccc(-c2nn(-c3ccccc3)cc2NC(=O)CCl)cc1 do in these assays?
Sm TGR inh: inconclusive; CHX counter: 40.6*; Shiga toxin inh: 58.8; Giardia FBPA inh: 1.0%; LmPK inh: 1.4%; TbPYK inhibitor: 3.6%

How did CCOC(=O)Cc1cc(=O)n2[nH]c(-c3ccc(C)cc3)cc2n1 do in these assays?
Sm TGR inh: -7.4%; CHX counter: -1.2; Shiga toxin inh: 13.5; Giardia FBPA inh: -20.1%; LmPK inh: -9.0%; TbPYK inhibitor: -5.1%

How did Cc1nn(-c2ccccc2)c(N)c1N=Nc1ccc2ccccc2c1 do in these assays?
Sm TGR inh: 18.1%; CHX counter: 39.1*; Shiga toxin inh: 55.6*; Giardia FBPA inh: 0.4%; LmPK inh: 0.4%; TbPYK inhibitor: -1.5%

What do the screens show for `CCCn1c(/C=C/c2ccccc2)nc2ccccc21`?
Sm TGR inh: -115.7%; CHX counter: 26.1*; Shiga toxin inh: 106.2*; Giardia FBPA inh: -18.6%; LmPK inh: inconclusive; TbPYK inhibitor: -8.8%

How did CC(NC(=O)C1CCN(S(=O)(=O)c2ccc(F)cc2)CC1)c1ccccc1 (stereo not given) do in these assays?
Sm TGR inh: -6.6%; TbPYK inhibitor: -1.6%

What do the screens show for `COc1ccc(C2NC3=C(CCCC3)C(C#N)(C#N)C2(C#N)C#N)cc1` (stereo not given)?
Sm TGR inh: 1.78µM*; CHX counter: 9.9; Shiga toxin inh: 13.5; Giardia FBPA inh: inconclusive; LmPK inh: 3.7%

Results for CCOc1cc(C(=O)N(Cc2nc(-c3ccc(C)cc3)no2)C(C)C)cc(OCC)c1OCC ?
Sm TGR inh: 5.6%; TbPYK inhibitor: -1.1%

How did Cc1ccccc1NC(=O)Cc1nc(COC(=O)c2ccc(NC(N)=O)cc2)cs1 do in these assays?
TbPYK inhibitor: 7.4%

Results for O=c1c2sc3ccccc3c2n(Cc2cccc(F)c2)c(=O)n1CCc1ccccc1 ?
Sm TGR inh: 0.5%; TbPYK inhibitor: -0.2%

How did CN(CCc1ccccc1)Cc1ccccc1[N+](=O)[O-] do in these assays?
Sm TGR inh: 3.9%; CHX counter: 17.2*; Shiga toxin inh: 41.8; Giardia FBPA inh: -10.2%; LmPK inh: -2.6%; TbPYK inhibitor: 6.9%

Results for COc1ccccc1C(=O)COC(=O)CN1C(=O)NC2(CCCC2)C1=O ?
Sm TGR inh: -1.6%; TbPYK inhibitor: -0.8%

How did CC1CCN(CCOCCOc2ccc(Cl)cc2Br)CC1 do in these assays?
Sm TGR inh: 0.0%; CHX counter: -3.8; Shiga toxin inh: -32.7; Giardia FBPA inh: inconclusive; LmPK inh: -0.6%; TbPYK inhibitor: -13.4%

What do the screens show for `COc1ccc(C(=O)Cn2nnc(-c3cccs3)n2)cc1`?
Sm TGR inh: -0.3%; CHX counter: 63.3*; Shiga toxin inh: 90.7*; Giardia FBPA inh: -3.7%; LmPK inh: 2.6%; TbPYK inhibitor: -9.0%

How did O=Cc1c(N2CCSCC2)nc2ccccn2c1=O do in these assays?
Sm TGR inh: 0.0%; CHX counter: 1.0; Shiga toxin inh: 1.2; Giardia FBPA inh: 0.0%; LmPK inh: -2.7%; TbPYK inhibitor: 0.6%

What do the screens show for `CC(=O)Nc1ccc(N/C=C/C(=O)c2ccc(C)o2)cc1`?
Sm TGR inh: -11.0%; CHX counter: 22.2*; Shiga toxin inh: 70.6*; Giardia FBPA inh: 0.1%; LmPK inh: -15.2%; TbPYK inhibitor: 3.7%

Results for Cn1c(SCC(=O)c2ccc(F)cc2)nnc1-c1ccccc1N ?
Sm TGR inh: -4.8%; CHX counter: 46.9*; Shiga toxin inh: 122.9*; Giardia FBPA inh: 12.1%; LmPK inh: 3.6%; TbPYK inhibitor: -5.6%

How did O=C(COc1ccccc1[N+](=O)[O-])N/N=C/c1cccc(OC(=O)c2ccc3c(c2)OCO3)c1 do in these assays?
Sm TGR inh: -1.4%; CHX counter: 93.4*; Shiga toxin inh: 94.7*; Giardia FBPA inh: 1.8%; LmPK inh: -2.2%; TbPYK inhibitor: -4.4%

What do the screens show for `COc1ccc(C2CCCCCN2Cc2nc3ccccc3c(=O)n2CC(N)=O)cc1` (stereo not given)?
Sm TGR inh: -3.7%; CHX counter: 10.0; Shiga toxin inh: -5.6; Giardia FBPA inh: -11.6%; LmPK inh: -7.0%; TbPYK inhibitor: -5.6%

Results for CCCCOc1ccccc1NC(=O)Cn1c(-c2cncs2)nc2ccccc21 ?
Sm TGR inh: -10.2%; TbPYK inhibitor: 6.0%
